Bioassay records as filed in PubChem BioAssay.
Pf growth 96h: P. falciparum growth inhibition at 96 hour, primary screen for plastid delayed-death inhibitors; Potency, µM (doses to about 28.7 µM), for the others: at the highest dose activity change, negative = inhibition, actives largely listed as inhibitors; P. falciparum luciferase reporter growth, 96 h; AID 504834; 320,000 compounds, 6.9% hits; also: % is scaled to controls: 0 for no effect and ±100 for the full control effect
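Compounds incubated with erythrocytes infected by luciferase-expressing P. falciparum (2% hematocrit, 0.05% parasitemia final) for 96 hours, 37 C in 5% CO2. Growth inhibition scored as decreased luciferase luminescence.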
HCV inhibitor: HCV inhibition | Potency, µM (highest dose often 41.8 µM), inactives show at the highest dose activity change, negative = inhibition, hits mostly inhibitors | Huh7.5.1 HCVcc-Cre infection, luciferase reporter, 44 h | AID 651820 | 340,000 compounds, 3.4% hits; also: % is scaled to controls: 0 for no effect and ±100 for the full control effect
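Infectious HCVcc-Cre (~0.5 moi) was added to cells just after compound, with cells seeded 4 h earlier at 1,000 per well. Luciferase activity after 44 h culture reported infection; substrate was incubated 15 min at room temperature before reading.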
VACV mCherry inh: inhibitors of vaccinia virus infection (mCherry reporter signal). Potency, µM (series often up to 36.5 µM), without a hit: top-dose activity change, negative = inhibition, usual class: inhibitors. Vaccinia virus mCherry reporter infection, fluorescence. 310,000 compounds, 0.63% hits; calls by dose curve; tested in A549 cells; also: % is scaled to controls: 0 for no effect and ±100 for the full control effect; nearly all actives have a fitted effect of over 35% in size
NS1 function inh: blocks influenza NS1 protein function. AID 2326. Potency, µM (highest dose often 46.1 µM), for inactives: at the highest dose activity, positive = more growth. 270,000 compounds, 0.4% hits; calls by dose curve; also: actives are rising curves; nearly all actives have a fitted effect of over 50% in size
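Growth recovery, yeast-based: influenza A NS1 expressed in S. cerevisiae causes slow growth, and suppressors are detected by OD600. The parent strain without NS1 is used as positive control.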
Vaccinia Venus: inhibitors of vaccinia virus (Venus reporter); AID 720580; Potency, µM (titrated, usually from 36.5 µM), without a hit: at the top dose activity change, negative = inhibition, hits mostly inhibitors; 330,000 compounds, 0.46% hits; Vaccinia virus Venus reporter expression, fluorescence; calls by dose curve; tested in A549 cells; also: % is scaled to controls: 0 for no effect and ±100 for the full control effect; nearly all actives have a fitted effect of over 30% in size
Pf growth 48h: inhibits P. falciparum growth in the first generation, 48 h. P. falciparum luciferase growth in erythrocytes, 48 h. Potency, µM (series often up to 28.7 µM), without a hit: at the highest dose activity change, negative = inhibition, usual class: inhibitors. 310,000 compounds, 5.9% hits; also: % is scaled to controls: 0 for no effect and ±100 for the full control effect
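Cell-based growth assay: transgenic P. falciparum expressing firefly luciferase, cultured in red cells within RPMI 1640 containing 0.5% w/v Albumax, 24 mM bicarbonate and gentamycin. A drop in luciferase activity indicates inhibition.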
* marks the source's active call; other numbers are inactive results; i = inactive; ? = inconclusive; . = not tested or not shown; [ ] = another dose, or the depositor's remark. Hits are enriched below; roughly 11% of the tested compounds scored in any of these assays. Unless noted, calls follow the shape of the dose curve; as a rule, active = well fitted inhibition curve with a large enough effect; inconclusive = small, poorly fitted or top-dose-only effect, or another doubt; inactive = no such curve, though single readings can be large or run the other way. Potency is read from the fitted curve at half-maximal effect.

SMILES	Pf growth 96h	HCV inhibitor	VACV mCherry inh	NS1 function inh	Vaccinia Venus	Pf growth 48h
CC[N+](CC)(CC)CCOc1ccc(/C=C/c2ccccc2)cc1	0.738µM*	?	-14.7%	.	-28.3%	0.294µM*
O=C(Cn1cc2c(n1)CCCCC2)Nc1ccccc1Cl	?	8.6%	-11.6%	-4.7%	1.7%	?
CC1CCCCN1C(=O)CSc1nc2ccsc2c(=O)n1Cc1ccccn1 (configuration not stated)	69.6%	3.3%	.	?	.	38.4%
CCN(CC)S(=O)(=O)c1ccc(N/N=C/c2cccnc2)nc1	-7.8%	0.3%	.	13.1%	.	?
CC(C)Cn1cc(C(=O)N2CCN(c3ccccn3)CC2)c2c3ccccc3n(C)c2c1=O	9.28µM*	?	.	-40.5%	.	7.38µM*
CC(C)(C)n1nnnc1C(c1cccnc1)N1CCN(c2ccccc2)CC1 (configuration not stated)	-16.9%	9.5%	.	-76.4%	-25.3%	?
Cn1c(=O)cc(OCCCC(=O)NCc2ccco2)c2ccccc21	11.7µM*	-6.4%	.	1.5%	.	-2.3%
Cc1ccccc1OCC(=O)Nc1cccc(Cl)c1C	-98.4%	2.5%	-17.0%	-7.0%	-9.2%	35.1%
Cc1ccc2c(c1)N(C(=O)CCC(=O)N1CCN(c3ccccc3)CC1)CCO2	-1.1%	-11.2%	4.4%	7.7%	13.6%	-16.0%
CC(C1CC2CCC1C2)N1CC(O)=C(c2nc3ccccc3[nH]2)C1=N (configuration not stated)	3.29µM*	?	7.08µM*	-5.9%	5.01µM*	?
C=CCN(CC=C)C(=O)C1CCN(Cc2ccc(OCc3ccccc3)cc2)CC1	26.2%	?	.	-56.5%	.	?
Cc1cc([N+](=O)[O-])ccc1NCc1ccc2ccccc2c1	9.3%	11.2µM*	i	9.4%	-8.2%	-2.6%
CCC(C)(C)NC(=O)C(c1ccncc1)N(C(=O)Cn1nnc2ccccc21)c1cc2c(cc1C(C)=O)OCO2 (configuration not stated)	13.1%	1.8%	-6.8%	-1.2%	0.9%	?
Cc1ccc2c(C)nc(NC3=NCN(CCc4ccccc4)CN3)nc2c1	239.5%	.	.	-7.2%	.	2.62µM*
O=C(CSc1nc2ccccc2o1)Nc1cc(C(F)(F)F)ccc1N1CCOCC1	.	?	-3.1%	5.6%	-12.7%	11.7µM*
Cc1c(CN2CCc3c([nH]c4ccccc34)C2CC(C)C)cnn1C (configuration not stated)	0.0%	7.8%	.	-3.0%	.	-27.8%
COc1cccc(/C=N/NC(=O)c2cc3c(OC)ccc(OC)c3[nH]2)c1O	?	2.51µM*	?	1.6%	?	.
CCOC(=O)C1=C(C)NC(=O)NC1c1ccc2c(c1)OCO2 (configuration not stated)	6.9%	-1.7%	-11.5%	-1.4%	-0.2%	-27.5%
CC(=O)NCCn1c(SCC(=O)NCCC2=CCCCC2)nc2ccccc2c1=O	58.7%	1.0%	.	-3.6%	.	-13.7%
CC(=O)NC(c1cccs1)c1cc([N+](=O)[O-])c2cccnc2c1O (configuration not stated)	?	12.6µM*	?	-17.5%	?	?
COc1cc(OC)cc(-c2c(-c3cccs3)c3cc(-c4ccc5c(c4)OCCO5)ccc3n2C)c1	?	?	-26.4%	.	-12.9%	6.57µM*
COc1ccc(-c2csc(/C(C#N)=C\c3ccc(O)c([N+](=O)[O-])c3)n2)cc1OC	?	7.6%	-5.7%	9.9%	-15.2%	8.28µM*
CCOC(=O)NC(=O)CSc1nc(C)cc(C)c1C#N	9.28µM*	-1.3%	.	-11.5%	.	148.4%
Cc1cccc(N2CCN(C(=O)NC(C)c3ccc(F)c(F)c3)CC2)c1C (configuration not stated)	11.7µM*	10.3%	-18.4%	-8.5%	-17.1%	11.7µM*
CCCCN(CC)CCNC(=S)Nc1ccc2nc(N3CCN(C)CC3)cc(C)c2c1	?	0.891µM*	12.6µM*	-6.4%	?	1.65µM*
Cc1ccnc(SCC(=O)N2CCc3ccccc32)n1	290.3%	18.0%	-17.9%	-5.5%	-3.6%	77.5%
Cc1noc(C)c1CC(=O)N1CCCC(C(=O)c2ccc(C(C)(C)C)cc2)C1 (configuration not stated)	?	?	.	-2.3%	.	?
OCCC1CN(Cc2cnc(-c3ccc(Cl)cc3)nc2)CCN1C1CCCCC1 (configuration not stated)	8.2%	12.6µM*	.	0.5%	.	10.4µM*
COc1ccc(CC(=O)O/N=C(\N)Cc2cccc3ccccc23)cc1OC	278.4%	12.3%	i	0.7%	-2.5%	10.4µM*
COc1ccccc1N1CC(C(=O)Nc2cc(C(F)(F)F)ccc2N2CCCC2)CC1=O (configuration not stated)	-5.1%	-3.2%	-2.5%	.	-14.9%	?
